Our source for the outcome and AC50 values is PubChem BioAssay (EPA / NIEHS).

Activity calls are given as the source filed them. The calls were made as follows: active = hit-call score of the fitted dose curve at least 0.9, where 1 is the maximum; inactive = score below 0.9.

The nature of assay [1]: ATG_E_Box_CIS: Attagene CIS-FACTORIAL HepG2 Assay for human Enhancer Box (E-box) (AID 2282936). The settings on record: HepG2 E-box cis-reporter transcription, actives raise or lower the signal. A digest of the protocol: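 First, HepG2 cells receive multiple cis-regulated reporter constructs by transient transfection. Next, chemicals are applied for 24 h. Finally, reporter mRNA is quantified via RT-PCR and capillary electrophoresis, with DMSO as baseline.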

Assay [2] can be described thus: ATG_M_61_CIS: Attagene CIS-FACTORIAL HepG2 Assay for M61 Transcription Factor (Internal Marker) (AID 2282937). The settings on record: HepG2 Attagene CIS-FACTORIAL M61 internal marker reporter; actives raise or lower the signal. The method in brief: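 HepG2 cells transiently transfected with multiplexed cis-promoter reporter units reporting endogenous transcription factor activity, measured 24 h after dosing. Reporter mRNA quantified by RT-PCR and capillary electrophoresis; bidirectional fit against DMSO baseline.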

A short description of assay [3]: ATG_EGR_CIS: Attagene CIS-FACTORIAL HepG2 Assay for human Early Growth Response 1 (EGR1) (AID 2282938). The note with it: HepG2 Attagene CIS-FACTORIAL EGR reporter mRNA; actives raise or lower the signal. A digest of the protocol:
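HepG2 cells transiently transfected with cis-element-driven multiplexed reporter units, dosed for 24 h. EGR1-element reporter mRNA quantified by RT-PCR, 6-FAM labelling, HpaI digestion and capillary electrophoresis; bidirectional fit versus DMSO.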

Assay [4] can be described thus: ATG_M_19_CIS: Attagene CIS-FACTORIAL HepG2 Assay for M19 Transcription Factor (Internal Marker) (AID 2282939). The settings on record: HepG2 Attagene CIS-FACTORIAL M19 internal marker reporter; actives raise or lower the signal. The method in brief: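 Chemical-treated HepG2 (24 h) with MRTU constructs; reporter transcripts detected by fluorescent RT-PCR fragment analysis on capillary electrophoresis. Internal background marker, DMSO as baseline.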

The nature of assay [5]: ATG_Ets_CIS: Attagene CIS-FACTORIAL HepG2 Assay for human Erythroblast Transformation Specific (ETS) (AID 2282941). The note with it: HepG2 ETS cis-reporter transcription, actives raise or lower the signal. The method in brief:
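Steps: transfect HepG2 with multiple reporter units; treat compound 24 h; isolate RNA, DNase-treat, reverse-transcribe; PCR-amplify, label with 6-FAM, digest with HpaI; separate by capillary electrophoresis. Activity fitted both directions versus DMSO.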

In assay [6] the target is Hepatocyte nuclear factor 3-beta (Homo sapiens) (UniProt Q9Y261). The assay is described as follows: ATG_FoxA2_CIS: Attagene CIS-FACTORIAL HepG2 Assay for human Forkhead box A2 (FOXA2) (AID 2282942). The note with it: HepG2 cis-reporter transcription factor activity, 24 h; actives raise or lower the signal. A digest of the protocol:
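HepG2 transiently transfected with a multiplexed cis-promoter reporter library read endogenous FOXA2 activity. After 24 h compound exposure, reporter mRNA was quantified by RT-PCR, HpaI digestion and capillary electrophoresis. Bidirectional fit against DMSO.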

The nature of assay [7]: ATG_FoxO_CIS: Attagene CIS-FACTORIAL HepG2 Assay for human Forkhead box O (FoxO) (AID 2282943). The settings on record: HepG2 Attagene cis-reporter, FoxO element, mRNA; actives raise or lower the signal. The method in brief:
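Transfected HepG2 reporter cells exposed to test chemical for 24 h; reporter RNA measured by reverse transcription, PCR and fluorescent capillary electrophoresis; curves fitted for increases and decreases against DMSO.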

Assay [8] can be described thus: ATG_GATA_CIS: Attagene CIS-FACTORIAL HepG2 Assay for human GATA Binding Protein (AID 2282944). The settings on record: HepG2 GATA cis-element reporter, Attagene multiplex mRNA; actives raise or lower the signal. A digest of the protocol: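 Transfected cis-reporter HepG2 cells were treated with chemicals for 24 hours. Total RNA was then converted to cDNA, amplified with reporter-specific primers and analysed by fluorescent capillary electrophoresis, using DMSO-treated wells as baseline.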

The nature of assay [9]: ATG_GLI_CIS: Attagene CIS-FACTORIAL HepG2 Assay for human Zinc Finger Protein GLI1 (AID 2282945). The settings on record: HepG2, Attagene cis-factorial reporter mRNA, GLI element; actives raise or lower the signal. The method in brief:
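Transiently transfected HepG2 cells report endogenous transcription factor activity via cis-element-driven reporter units. After 24 h compound exposure, reporter mRNA was measured by RT-PCR with capillary electrophoresis; bidirectional fitting against DMSO baseline.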

The AC50 is the concentration at which the activity in the assay is half-maximal.

Hepatocyte nuclear factor 3-beta (Homo sapiens), sequence (Q9Y261 whole entry, looked up): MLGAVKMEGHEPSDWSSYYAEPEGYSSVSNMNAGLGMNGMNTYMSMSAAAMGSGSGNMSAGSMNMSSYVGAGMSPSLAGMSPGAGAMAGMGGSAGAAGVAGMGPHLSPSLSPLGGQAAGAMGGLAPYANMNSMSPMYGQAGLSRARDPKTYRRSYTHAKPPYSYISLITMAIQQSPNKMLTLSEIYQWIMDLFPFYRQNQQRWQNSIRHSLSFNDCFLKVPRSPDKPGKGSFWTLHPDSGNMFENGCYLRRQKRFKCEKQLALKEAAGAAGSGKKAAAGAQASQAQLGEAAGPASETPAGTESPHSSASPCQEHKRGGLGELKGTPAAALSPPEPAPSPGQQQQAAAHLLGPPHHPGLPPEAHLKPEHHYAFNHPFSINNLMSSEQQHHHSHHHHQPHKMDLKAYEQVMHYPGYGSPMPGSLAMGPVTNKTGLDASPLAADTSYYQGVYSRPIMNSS

In the case of `C[Si](O[Si](C)(C)C)O[Si](C)(C)C`, the outcome in assay [1], in assay [2], in assay [3], in assay [4], in assay [5] and in [6] was inactive. The compound was called inactive in assay [7], in assay [8] and in assay [9].
Consider `COc1ccc(Cl)cc1C`, for which the outcome in [1], in assay [2], in [3], in [4], in [5] and in assay [6] was inactive. For the same compound, the compound was called inactive in assay [7], in assay [8] and in [9].
Regarding `O=C1NC(=O)c2ccccc21`, the outcome in assay [1], in assay [2], in [3], in assay [4], in assay [5] and in assay [6] was inactive. Further, the result in assay [7], in assay [8] and in assay [9] was inactive.
For the compound `O=C(Oc1ccccc1)c1ccc(O)cc1`, the result in [1], in assay [2], in assay [3], in assay [4], in assay [5] and in [6] was inactive. Moreover, the result in [7], in [8] and in assay [9] was inactive.
Turning to `CC(=O)c1c(C)cc(C(C)(C)C)cc1C`, the result in assay [1], in assay [2], in assay [3], in assay [4], in [5] and in assay [6] was inactive. Further, the call in assay [7], in assay [8] and in [9] was inactive.
`CC1(C)C(=O)N(Br)C(=O)N1Cl`: the outcome in assay [1], in assay [2], in [3], in [4], in assay [5] and in assay [6] was inactive. Besides, the call in [7], in assay [8] and in [9] was inactive.
As to `CCCCOCCOCCSC#N`, the outcome in assay [1], in [2], in [3], in [4], in assay [5] and in assay [6] was inactive. The compound was classed as inactive in [7], in assay [8] and in assay [9].
On to `CC1CCC(C(C)CS)CC1S` (centres undefined), for which the result in assay [1], in assay [2], in assay [3], in assay [4], in assay [5] and in [6] was inactive. Moreover, the result in assay [7] and in [9] was inactive. For the same compound, in [8], the AC50 is 61.1 µM (active).
As to `NCCNCCN`, the result in [1], in assay [2], in assay [3], in [4], in [5] and in [6] was inactive. Besides, the compound was classed as inactive in [7], in assay [8] and in assay [9].
Take `C=C[Si](OCC)(OCC)OCC`: the result in assay [1], in assay [2], in [3], in [4], in [5] and in assay [6] was inactive. The call in assay [7], in assay [8] and in [9] was inactive.
In the case of `CCCCCCCCCCCCOCCO`, the AC50 was 50.6 µM (active) in assay [1], 47.6 µM (active) in assay [6], 56.6 µM (active) in assay [7] and 60.7 µM (active) in assay [9]. The call in [2], in assay [3], in [4], in assay [5] and in [8] was inactive.
For `C=CC(=O)OCCOCCOCC`, the outcome in [1], in assay [2], in [4], in assay [5], in assay [6] and in assay [7] was inactive. For the same compound, the result in assay [8] and in [9] was inactive. For the same compound, in assay [3], the AC50 was 100 µM (active).
With `C=C[C@@H](C)CCC=C(C)C`, the result in assay [1], in assay [2], in assay [3], in assay [4], in assay [5] and in [6] was inactive. Moreover, the result in assay [7], in assay [8] and in assay [9] was inactive.
Consider `COc1cccc(OC)c1`, for which the outcome in assay [1], in [2], in [3], in [4], in assay [5] and in assay [6] was inactive. For the same compound, the outcome in assay [7], in assay [8] and in [9] was inactive.
As to `CC(CN1c2ccccc2Sc2ccccc21)N(C)C` (centres undefined), the figures for the concentration at half-maximal activity (AC50) in [1] and in assay [3] were 55.5 µM (active) and 25.2 µM (active), respectively. Also, the result in [2], in assay [4], in assay [5], in assay [6], in assay [7] and in assay [8] was inactive. In addition, the outcome in assay [9] was inactive.
`CCCCCCOC(=O)CCCCC`: the result in assay [1], in [2], in assay [3], in assay [4], in assay [5] and in assay [6] was inactive. The compound was classed as inactive in [7], in [8] and in assay [9].
As for `CCCCCCCCCCCCN(CCCCCCCCCCCC)CCCCCCCCCCCC`, the outcome in [1], in [2], in [3], in assay [4], in assay [5] and in [6] was inactive. The outcome in assay [7], in assay [8] and in [9] was inactive.
`CC(C)[C@@H]1CC[C@@H](C)CC1=O`: the outcome in [1], in [2], in assay [3], in assay [4], in assay [5] and in assay [6] was inactive. Also, the compound was classed as inactive in assay [7], in assay [8] and in assay [9].
Consider `CNC[C@H](O)c1cccc(O)c1`, for which the result in assay [1], in assay [2], in assay [3], in assay [4], in assay [5] and in [6] was inactive. Also, the compound was classed as inactive in assay [7], in assay [8] and in assay [9].
For the compound `CCCC1CCC(=O)O1` (centres undefined), the outcome in assay [1], in assay [2], in [3], in assay [4], in [5] and in assay [6] was inactive. Besides, the result in [7], in assay [8] and in assay [9] was inactive.
For the compound `CC1CCC(C(C)(C)O)CC1` (centres undefined), the result in [1], in assay [2], in assay [3], in assay [4], in [5] and in assay [6] was inactive. Further, the result in assay [7] and in assay [9] was inactive.
Consider `Cc1ccc2ccccc2n1`, for which the outcome in assay [1], in [2], in assay [3], in assay [4], in [5] and in assay [6] was inactive. The call in assay [7], in assay [8] and in assay [9] was inactive.
As for `CCCCCCCCC=O`, the outcome in [1], in [2], in assay [3], in [4], in assay [5] and in assay [6] was inactive. For the same compound, the compound was classed as inactive in [7], in [8] and in [9].
`CC(C)C[C@H]1C(=O)N2CCC[C@H]2[C@]2(O)O[C@](NC(=O)[C@@H]3C=C4c5cccc6[nH]c(Br)c(c56)C[C@H]4N(C)C3)(C(C)C)C(=O)N12`: the outcome in [1], in [2], in [4], in assay [5], in [6] and in assay [7] was inactive. Besides, the outcome in assay [8] and in assay [9] was inactive. For the same compound, the AC50 in assay [3] is 1.65 µM (active).
Consider `O=[N+]([O-])c1ccc(Nc2ccc(Nc3ccccc3)c(S(=O)(=O)O)c2)c([N+](=O)[O-])c1`, for which the outcome in assay [1], in assay [2], in assay [4], in [5], in assay [6] and in assay [7] was inactive. Moreover, the compound was called inactive in assay [9]. Further, the AC50 in [3] was 100 µM (active).
For the compound `N#Cc1nc(Cl)c(Cl)c(Cl)c1Cl`, the AC50 was 5.53 µM (active) in assay [1]; 4.56 µM (active) in [3]; 2.25 µM (active) in [5]; 6.82 µM (active) in assay [6]; 5.92 µM (active) in [7]; 3.71 µM (active) in assay [8]. The AC50 in assay [9] is 5.39 µM (active). Besides, the outcome in assay [2] and in assay [4] was inactive.
Consider `OCCOc1cccc(OCCO)c1`, for which the result in assay [1], in [2], in [3], in assay [4], in assay [5] and in assay [6] was inactive. For the same compound, the call in assay [7], in assay [8] and in assay [9] was inactive.
For the compound `Cc1cccc(Nc2ccccc2C(=O)O)c1C`, the result in assay [1], in [2], in assay [3], in assay [4], in assay [5] and in [6] was inactive. The outcome in [7] and in [9] was inactive.
